The values below come from publication PMC7862700, “An all-to-all approach to the identification of sequence-specific readers for epigenetic DNA modifications on cytosine”.

Test in all cases: DAPPL (digital affinity profiling via proximity ligation, sequencing); 10 mM Tris-HCl pH 7.5, 50 mM NaCl, 1 mM DTT, 4% glycerol, room temperature, 30 min; GST-TFs on glutathione beads, 16-mer random dsDNA library, 0.1% formaldehyde crosslink after washing; high values mean tight binding
The target of experiment [1] is T1, FEV (Homo sapiens, UniProt Q99581 1-238).
T1 sequence: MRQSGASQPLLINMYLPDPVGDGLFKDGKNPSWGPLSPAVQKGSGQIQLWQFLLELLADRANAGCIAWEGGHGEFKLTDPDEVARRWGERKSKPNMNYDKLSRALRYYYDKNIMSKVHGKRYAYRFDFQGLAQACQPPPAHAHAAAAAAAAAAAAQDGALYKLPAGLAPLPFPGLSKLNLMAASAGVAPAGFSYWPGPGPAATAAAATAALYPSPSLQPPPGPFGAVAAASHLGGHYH
The conditions noted are these: protein: recombinant; tags: N-terminal GST; dsDNA, one strand shown. The method in brief: (§1)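 Binding signal is given per hexamer as its read frequency for a factor divided by its frequency in the tag-only sample. GST-fused human transcription factors were expressed in yeast, captured on glutathione beads, barcoded with DNA and pooled with that sample, then incubated with 200 nmole of a 16-mer random double-stranded DNA library in Tris/NaCl/DTT/glycerol buffer for 30 min at room temperature. The pools were then washed, crosslinked, proximity-ligated, amplified by PCR and sequenced on an Illumina NextSeq500.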

In experiment [2] the target is ETV5 (Homo sapiens, UniProt P41161 1-510). The settings on record: protein: recombinant; tags: N-terminal GST; dsDNA, one strand shown. An outline of the steps: as §1
Sequence of ETV5 (P41161 whole entry): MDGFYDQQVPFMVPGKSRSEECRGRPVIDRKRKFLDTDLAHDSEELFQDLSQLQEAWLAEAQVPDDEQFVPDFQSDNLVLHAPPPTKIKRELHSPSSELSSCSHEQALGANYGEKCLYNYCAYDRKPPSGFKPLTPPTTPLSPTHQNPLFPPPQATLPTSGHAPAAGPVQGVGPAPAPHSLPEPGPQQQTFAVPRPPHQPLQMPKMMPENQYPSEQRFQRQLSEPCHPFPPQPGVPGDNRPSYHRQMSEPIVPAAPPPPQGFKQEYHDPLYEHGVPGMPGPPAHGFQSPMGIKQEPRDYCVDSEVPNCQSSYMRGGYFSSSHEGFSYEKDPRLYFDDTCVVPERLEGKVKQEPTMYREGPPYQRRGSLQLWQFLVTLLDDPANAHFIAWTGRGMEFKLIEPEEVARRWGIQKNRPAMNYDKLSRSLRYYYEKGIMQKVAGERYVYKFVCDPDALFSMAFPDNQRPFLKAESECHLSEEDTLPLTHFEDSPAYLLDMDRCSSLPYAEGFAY
Experiment [3] deals with HSF1 (Homo sapiens, UniProt Q00613 1-529). The settings on record: protein: recombinant; tags: N-terminal GST; chain copies: 3; dsDNA, one strand shown. The method in brief: as §1
Sequence of HSF1 (Q00613 whole entry): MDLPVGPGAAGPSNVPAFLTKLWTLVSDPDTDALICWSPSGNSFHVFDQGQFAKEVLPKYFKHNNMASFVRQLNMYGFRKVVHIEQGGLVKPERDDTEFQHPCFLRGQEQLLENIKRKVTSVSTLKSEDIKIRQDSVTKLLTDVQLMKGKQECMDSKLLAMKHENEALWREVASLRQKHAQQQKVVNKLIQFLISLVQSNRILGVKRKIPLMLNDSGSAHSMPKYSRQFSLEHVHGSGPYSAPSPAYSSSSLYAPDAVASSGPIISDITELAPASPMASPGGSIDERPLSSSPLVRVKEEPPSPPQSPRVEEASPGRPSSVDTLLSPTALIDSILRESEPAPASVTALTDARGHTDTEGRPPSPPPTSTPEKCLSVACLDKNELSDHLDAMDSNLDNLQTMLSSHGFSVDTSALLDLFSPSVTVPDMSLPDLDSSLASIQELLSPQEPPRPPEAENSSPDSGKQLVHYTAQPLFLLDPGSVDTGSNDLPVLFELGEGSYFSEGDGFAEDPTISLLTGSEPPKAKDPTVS
Experiment [4] addresses T2, SPIC (Homo sapiens, UniProt Q8N5J4 1-248).
T2 sequence: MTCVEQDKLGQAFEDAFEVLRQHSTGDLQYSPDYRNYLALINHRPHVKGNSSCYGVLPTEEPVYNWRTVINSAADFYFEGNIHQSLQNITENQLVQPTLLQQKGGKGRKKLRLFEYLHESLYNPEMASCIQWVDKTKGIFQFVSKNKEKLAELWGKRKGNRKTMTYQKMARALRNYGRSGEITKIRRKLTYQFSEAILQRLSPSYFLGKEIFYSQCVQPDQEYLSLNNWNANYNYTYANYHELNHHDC
The conditions noted are these: protein: recombinant; tags: N-terminal GST; dsDNA, one strand shown. The method in brief: as §1

Experiment [5] concerns the target ELF4 (Homo sapiens, UniProt Q99607 1-663). The settings on record: protein: recombinant; tags: N-terminal GST; dsDNA, one strand shown. The method in brief: as §1
The target in experiment [6] is T3, ELK4 (Homo sapiens, UniProt P28324-2 1-405).
T3 sequence: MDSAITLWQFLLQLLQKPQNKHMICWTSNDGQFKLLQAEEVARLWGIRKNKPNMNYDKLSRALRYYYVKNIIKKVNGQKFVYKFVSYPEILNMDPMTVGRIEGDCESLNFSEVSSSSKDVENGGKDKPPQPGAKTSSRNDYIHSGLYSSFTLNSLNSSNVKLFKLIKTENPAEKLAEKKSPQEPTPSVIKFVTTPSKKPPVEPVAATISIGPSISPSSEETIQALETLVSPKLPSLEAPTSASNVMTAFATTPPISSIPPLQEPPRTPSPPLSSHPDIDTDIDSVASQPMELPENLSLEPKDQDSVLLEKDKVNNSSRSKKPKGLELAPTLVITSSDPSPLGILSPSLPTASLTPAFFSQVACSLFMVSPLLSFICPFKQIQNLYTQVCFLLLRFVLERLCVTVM
The conditions noted are these: protein: recombinant; tags: N-terminal GST; dsDNA, one strand shown. An outline of the steps: as §1

Experiment [7] concerns the target T4, ETV2 (Homo sapiens, UniProt O00321 1-342).
T4 sequence: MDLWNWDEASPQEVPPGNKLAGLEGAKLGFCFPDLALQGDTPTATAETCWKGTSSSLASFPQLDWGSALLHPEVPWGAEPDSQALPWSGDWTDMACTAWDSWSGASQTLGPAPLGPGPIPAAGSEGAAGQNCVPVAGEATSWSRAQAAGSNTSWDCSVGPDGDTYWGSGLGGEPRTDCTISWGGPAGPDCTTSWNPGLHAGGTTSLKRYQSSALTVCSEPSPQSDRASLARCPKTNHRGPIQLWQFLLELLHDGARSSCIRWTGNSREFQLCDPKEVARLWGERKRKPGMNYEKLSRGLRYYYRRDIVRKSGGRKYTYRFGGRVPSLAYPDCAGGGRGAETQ
The settings on record: protein: recombinant; tags: N-terminal GST; dsDNA, one strand shown. The method in brief:
as §1

Experiment [8] has as its target T5, ELF3 (Homo sapiens, UniProt P78545 1-371).
T5 sequence: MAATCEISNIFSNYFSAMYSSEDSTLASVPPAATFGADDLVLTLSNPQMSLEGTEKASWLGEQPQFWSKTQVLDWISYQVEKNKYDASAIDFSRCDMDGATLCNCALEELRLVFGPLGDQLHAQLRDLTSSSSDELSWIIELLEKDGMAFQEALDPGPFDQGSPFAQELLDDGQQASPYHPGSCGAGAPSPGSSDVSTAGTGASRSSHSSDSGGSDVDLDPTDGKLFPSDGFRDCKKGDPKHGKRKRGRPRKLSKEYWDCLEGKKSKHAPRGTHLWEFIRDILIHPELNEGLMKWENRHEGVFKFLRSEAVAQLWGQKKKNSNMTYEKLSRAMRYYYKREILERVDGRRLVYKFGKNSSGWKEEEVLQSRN
The conditions noted are these: protein: recombinant; tags: N-terminal GST; dsDNA, one strand shown. The method in brief: as §1

For experiment [9], the target named is CRX (Homo sapiens, UniProt O43186 1-299). The settings on record: protein: recombinant; tags: N-terminal GST; dsDNA, one strand shown. An outline of the steps:
as §1

Experiment [10] has as its target ETV1 (Homo sapiens, UniProt P50549 1-477). The conditions noted are these: protein: recombinant; tags: N-terminal GST; dsDNA, one strand shown. The method in brief:
as §1

Experiment [11] deals with T6, ERF (Homo sapiens, UniProt P50548 1-548).
T6 sequence: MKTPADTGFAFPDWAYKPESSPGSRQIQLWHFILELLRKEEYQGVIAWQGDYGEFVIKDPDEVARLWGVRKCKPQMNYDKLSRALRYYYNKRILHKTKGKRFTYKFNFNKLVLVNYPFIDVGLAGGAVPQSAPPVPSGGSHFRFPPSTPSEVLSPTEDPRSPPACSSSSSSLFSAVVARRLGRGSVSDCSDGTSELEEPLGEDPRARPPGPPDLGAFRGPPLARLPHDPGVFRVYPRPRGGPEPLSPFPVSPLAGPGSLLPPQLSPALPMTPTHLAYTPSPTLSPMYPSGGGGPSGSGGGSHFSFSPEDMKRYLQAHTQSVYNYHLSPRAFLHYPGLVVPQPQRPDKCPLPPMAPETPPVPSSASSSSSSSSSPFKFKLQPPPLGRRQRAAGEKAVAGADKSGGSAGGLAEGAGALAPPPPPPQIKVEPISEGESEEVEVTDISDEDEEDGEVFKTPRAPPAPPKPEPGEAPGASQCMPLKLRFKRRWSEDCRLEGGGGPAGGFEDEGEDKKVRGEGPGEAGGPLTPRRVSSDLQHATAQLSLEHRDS
The settings on record: protein: recombinant; tags: N-terminal GST; dsDNA, one strand shown. The method in brief:
as §1

Experiment [12] has as its target T7, ETV3L (Homo sapiens, UniProt Q6ZN32 1-361).
T7 sequence: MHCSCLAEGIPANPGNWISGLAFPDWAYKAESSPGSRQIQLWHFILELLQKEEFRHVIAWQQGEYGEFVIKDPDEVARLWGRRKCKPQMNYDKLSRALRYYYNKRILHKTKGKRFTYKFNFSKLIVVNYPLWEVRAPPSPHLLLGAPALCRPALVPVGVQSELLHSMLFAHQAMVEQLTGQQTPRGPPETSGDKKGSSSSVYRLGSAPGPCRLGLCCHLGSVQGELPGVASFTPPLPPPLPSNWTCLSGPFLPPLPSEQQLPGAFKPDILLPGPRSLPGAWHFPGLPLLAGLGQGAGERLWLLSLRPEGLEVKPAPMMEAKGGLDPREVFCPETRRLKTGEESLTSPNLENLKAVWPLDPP
The conditions noted are these: protein: recombinant; tags: N-terminal GST; dsDNA, one strand shown. The method in brief:
as §1

Experiment [13] has as its target T8, ETS2 (Homo sapiens, UniProt P15036 1-469).
T8 sequence: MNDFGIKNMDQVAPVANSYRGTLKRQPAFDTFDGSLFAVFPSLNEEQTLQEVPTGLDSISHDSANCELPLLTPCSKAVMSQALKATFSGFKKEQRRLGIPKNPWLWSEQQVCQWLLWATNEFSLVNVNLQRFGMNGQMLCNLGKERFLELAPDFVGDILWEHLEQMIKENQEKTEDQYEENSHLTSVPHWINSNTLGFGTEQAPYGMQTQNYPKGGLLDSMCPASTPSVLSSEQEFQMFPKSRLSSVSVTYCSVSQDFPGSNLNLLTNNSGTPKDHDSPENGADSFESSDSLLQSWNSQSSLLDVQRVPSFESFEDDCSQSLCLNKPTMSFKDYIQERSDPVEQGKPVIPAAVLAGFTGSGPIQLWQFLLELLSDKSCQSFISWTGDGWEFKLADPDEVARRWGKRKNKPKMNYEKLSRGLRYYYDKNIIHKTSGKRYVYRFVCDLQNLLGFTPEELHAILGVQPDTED
The settings on record: protein: recombinant; tags: N-terminal GST; dsDNA, one strand shown. An outline of the steps:
as §1

Experiment [14] concerns the target T9, SPDEF (Homo sapiens, UniProt O95238 1-335).
T9 sequence: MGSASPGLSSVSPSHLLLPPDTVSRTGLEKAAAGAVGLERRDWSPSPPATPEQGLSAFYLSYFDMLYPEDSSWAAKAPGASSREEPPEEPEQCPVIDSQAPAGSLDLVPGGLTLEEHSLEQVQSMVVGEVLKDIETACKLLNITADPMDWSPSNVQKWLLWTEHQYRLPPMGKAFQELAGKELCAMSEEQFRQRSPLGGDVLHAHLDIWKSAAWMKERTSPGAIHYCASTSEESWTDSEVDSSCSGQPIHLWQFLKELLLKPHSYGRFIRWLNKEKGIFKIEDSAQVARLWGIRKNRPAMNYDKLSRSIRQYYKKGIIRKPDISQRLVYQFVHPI
The settings on record: protein: recombinant; tags: N-terminal GST; dsDNA, one strand shown. The method in brief:
as §1

Experiment [15] has as its target T10, ETV7 (Homo sapiens, UniProt Q9Y603 1-341).
T10 sequence: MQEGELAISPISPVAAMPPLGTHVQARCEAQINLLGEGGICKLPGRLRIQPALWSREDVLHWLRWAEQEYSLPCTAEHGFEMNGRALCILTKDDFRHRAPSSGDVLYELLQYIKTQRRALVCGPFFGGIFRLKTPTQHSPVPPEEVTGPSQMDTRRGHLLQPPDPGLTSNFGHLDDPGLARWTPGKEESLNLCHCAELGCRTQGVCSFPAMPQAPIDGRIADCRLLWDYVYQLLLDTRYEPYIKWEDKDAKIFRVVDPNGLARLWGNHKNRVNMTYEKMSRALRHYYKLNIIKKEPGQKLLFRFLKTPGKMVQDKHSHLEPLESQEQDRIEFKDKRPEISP
The conditions noted are these: protein: recombinant; tags: N-terminal GST; dsDNA, one strand shown. The method in brief: as §1

The target in experiment [16] is T11, ELF5 (Homo sapiens, UniProt Q9UKW6-2 1-255).
T11 sequence: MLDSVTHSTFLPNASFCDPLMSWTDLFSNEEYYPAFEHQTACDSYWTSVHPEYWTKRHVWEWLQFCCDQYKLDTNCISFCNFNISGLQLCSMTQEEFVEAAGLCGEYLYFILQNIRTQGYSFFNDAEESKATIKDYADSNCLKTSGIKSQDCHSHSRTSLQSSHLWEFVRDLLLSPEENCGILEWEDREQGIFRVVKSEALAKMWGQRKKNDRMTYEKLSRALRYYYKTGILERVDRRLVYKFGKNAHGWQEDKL
The conditions noted are these: protein: recombinant; tags: N-terminal GST; dsDNA, one strand shown. The method in brief:
as §1

The target of experiment [17] is T12, ETV3 (Homo sapiens, UniProt P41162-2 1-143).
T12 sequence: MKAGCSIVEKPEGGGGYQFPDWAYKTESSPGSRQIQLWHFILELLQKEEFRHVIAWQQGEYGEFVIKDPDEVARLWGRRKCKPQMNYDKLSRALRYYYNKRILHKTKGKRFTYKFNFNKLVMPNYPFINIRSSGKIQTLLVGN
The settings on record: protein: recombinant; tags: N-terminal GST; dsDNA, one strand shown. The method in brief:
as §1

In experiment [18] the target is ETV6 (Homo sapiens, UniProt P41212 1-452). The conditions noted are these: protein: recombinant; tags: N-terminal GST; dsDNA, one strand shown. An outline of the steps: as §1
Sequence of ETV6 (P41212 whole entry): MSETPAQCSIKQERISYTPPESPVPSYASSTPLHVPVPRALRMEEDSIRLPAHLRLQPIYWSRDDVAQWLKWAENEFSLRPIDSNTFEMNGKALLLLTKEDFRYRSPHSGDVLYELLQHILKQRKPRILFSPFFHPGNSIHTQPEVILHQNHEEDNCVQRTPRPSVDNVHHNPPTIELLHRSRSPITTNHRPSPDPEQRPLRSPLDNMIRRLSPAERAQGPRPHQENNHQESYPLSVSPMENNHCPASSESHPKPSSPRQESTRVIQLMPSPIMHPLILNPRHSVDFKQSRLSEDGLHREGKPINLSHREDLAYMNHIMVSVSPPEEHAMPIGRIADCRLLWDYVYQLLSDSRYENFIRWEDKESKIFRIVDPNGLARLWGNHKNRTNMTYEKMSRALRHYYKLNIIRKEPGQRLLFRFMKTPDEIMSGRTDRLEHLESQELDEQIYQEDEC

Sequence of CRX (O43186 whole entry): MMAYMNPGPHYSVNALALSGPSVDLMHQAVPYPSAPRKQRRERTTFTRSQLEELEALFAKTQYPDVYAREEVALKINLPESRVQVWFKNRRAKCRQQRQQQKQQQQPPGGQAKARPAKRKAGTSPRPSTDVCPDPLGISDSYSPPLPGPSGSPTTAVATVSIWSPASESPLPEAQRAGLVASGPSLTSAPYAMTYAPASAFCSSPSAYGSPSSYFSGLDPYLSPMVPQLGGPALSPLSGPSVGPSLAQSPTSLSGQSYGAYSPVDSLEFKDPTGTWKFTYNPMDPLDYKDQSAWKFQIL
Sequence of ELF4 (Q99607 whole entry): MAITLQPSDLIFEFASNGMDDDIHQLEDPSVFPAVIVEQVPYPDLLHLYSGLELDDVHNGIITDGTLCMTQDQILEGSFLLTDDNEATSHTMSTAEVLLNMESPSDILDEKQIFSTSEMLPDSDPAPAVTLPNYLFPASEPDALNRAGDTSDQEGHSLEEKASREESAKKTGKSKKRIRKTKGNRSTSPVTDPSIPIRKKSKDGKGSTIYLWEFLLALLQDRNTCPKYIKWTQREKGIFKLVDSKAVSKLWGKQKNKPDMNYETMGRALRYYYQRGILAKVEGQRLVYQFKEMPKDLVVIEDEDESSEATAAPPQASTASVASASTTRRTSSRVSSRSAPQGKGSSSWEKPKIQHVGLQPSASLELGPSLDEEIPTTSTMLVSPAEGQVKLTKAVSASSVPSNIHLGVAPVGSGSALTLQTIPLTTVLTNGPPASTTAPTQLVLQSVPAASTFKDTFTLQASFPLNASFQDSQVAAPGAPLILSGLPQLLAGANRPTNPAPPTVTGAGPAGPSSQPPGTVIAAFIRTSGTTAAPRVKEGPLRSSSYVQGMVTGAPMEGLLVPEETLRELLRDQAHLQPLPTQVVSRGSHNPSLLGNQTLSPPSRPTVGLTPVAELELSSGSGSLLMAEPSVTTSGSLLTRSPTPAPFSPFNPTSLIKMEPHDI
Sequence of ETV1 (P50549 whole entry): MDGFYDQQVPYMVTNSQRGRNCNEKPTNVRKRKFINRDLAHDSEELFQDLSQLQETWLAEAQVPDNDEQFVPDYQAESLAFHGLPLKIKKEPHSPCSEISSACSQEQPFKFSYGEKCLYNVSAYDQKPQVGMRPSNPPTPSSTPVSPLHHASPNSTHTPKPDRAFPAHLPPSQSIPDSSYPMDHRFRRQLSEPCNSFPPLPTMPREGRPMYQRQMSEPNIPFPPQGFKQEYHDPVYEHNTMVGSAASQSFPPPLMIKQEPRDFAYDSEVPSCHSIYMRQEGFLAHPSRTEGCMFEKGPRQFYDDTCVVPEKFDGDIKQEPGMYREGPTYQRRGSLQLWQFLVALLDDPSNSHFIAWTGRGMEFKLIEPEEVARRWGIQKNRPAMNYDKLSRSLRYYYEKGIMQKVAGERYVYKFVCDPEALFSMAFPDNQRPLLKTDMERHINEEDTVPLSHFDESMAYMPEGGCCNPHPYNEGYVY

For ATCTTC, the binding signal in [1] is 1.39 fold enrichment (6-mer frequency, TF over GST control); in experiment [2] it was 1.6 fold enrichment (6-mer frequency, TF over GST control); in experiment [3], 2.15 fold enrichment (6-mer frequency, TF over GST control); in experiment [4], 1.49 fold enrichment (6-mer frequency, TF over GST control); in experiment [5], 1.31 fold enrichment (6-mer frequency, TF over GST control); in experiment [6] it was 1.56 fold enrichment (6-mer frequency, TF over GST control). In addition, the binding signal was 1.75 fold enrichment (6-mer frequency, TF over GST control) in [7]; 1.69 fold enrichment (6-mer frequency, TF over GST control) in experiment [8]; 1.98 fold enrichment (6-mer frequency, TF over GST control) in [9]; 1.63 fold enrichment (6-mer frequency, TF over GST control) in experiment [10]; 1.45 fold enrichment (6-mer frequency, TF over GST control) in [11]; 1.63 fold enrichment (6-mer frequency, TF over GST control) in [12]. The binding signal in experiment [13] was 1.6 fold enrichment (6-mer frequency, TF over GST control); in [14], 1.55 fold enrichment (6-mer frequency, TF over GST control); in experiment [15], 1.43 fold enrichment (6-mer frequency, TF over GST control); in experiment [16], 1.82 fold enrichment (6-mer frequency, TF over GST control); in [17] it was 1.49 fold enrichment (6-mer frequency, TF over GST control); in experiment [18], 1.54 fold enrichment (6-mer frequency, TF over GST control).
